# Results taken from PubChem BioAssay (NCATS).
# A number with no mark means an inactive call. Inconclusive results are not listed. Entries that show only a call come without a potency. Active and inactive are the calls of the source. Unless noted, calls follow the shape of the dose curve; as a rule, active = well fitted curve in the direction sought with a large enough effect; inconclusive = small, poorly fitted or top-dose-only effect, or another doubt; inactive = no such curve, though single readings can be large; an effect the other way counts as inactive or inconclusive.
# How the values were obtained:
# [1] = HTS Assay for Allosteric Antagonists of the Human D2 Dopamine Receptor: Hit Validation in HTRF (AID 624455);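 also: stable D1 dopamine receptor cell line scored for blocking the D1 response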
# Method in brief: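 First, antagonism was screened by calcium flux in a force-coupled, inducible Hek293 Trex D2 line challenged with EC80 dopamine. Hits then went into an HTRF assay in cells stably expressing D1, testing inhibition of the D1 response.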
# [2] = target: Arylsulfatase A (Homo sapiens) (UniProt P15289); assay: qHTS screen for enhancers of Arylsulfatase A (ASA1): LOPAC Validation Assay (AID 720538); also: potency is read from the fitted curve at half-maximal effect
# Method in brief: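 Cell-based enhancement test: residual ASA activity in SV40-transformed I179S patient fibroblasts is measured by pNCS turnover (0.5mM final, 14h, room temperature) following 48h compound incubation; higher fluorescence indicates activation.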
# [3] = qHTS for compounds that reverse cellular toxicity of Amyloid beta (A-beta) peptide in yeast: LOPAC Validation Assay (AID 720559)
# Method in brief: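 Here, A-beta-toxic yeast grow with test compounds at 30 C for 48 hr before optical density at 600 nm is recorded; data are normalized against DMSO and the FeCl3-clioquinol control.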
# [4] = qHTS for Activators of Parkin Expression: LOPAC Validation Assay (FLuc Reporter) (AID 720573)
# Method in brief: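 Readout is FLuc luminescence from neuronal reporter cells (Parkin promoter, FLuc plus NLuc) after 24 h compound exposure in dose response. Values normalized to neutral DMSO and positive-control compounds.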
# [5] = target: T1, Hexokinase-4 (Homo sapiens) + Glucokinase regulatory protein (Homo sapiens) (UniProt P35557+Q14397); assay: qHTS assay for inhibitors of recombinant human GCK-GKRP interaction: Diaphorase-coupled assay (AID 743205)
# Method in brief: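 Signal derives from resorufin generated by diaphorase, linked to GCK turnover of glucose (5 mM) and ATP (0.4 mM). Enzyme complex was added after a 20-minute compound preincubation and monitored for 30 minutes.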
# [6] = target: T1, Hexokinase-4 (Homo sapiens) + Glucokinase regulatory protein (Homo sapiens); assay: qHTS assay for inhibitors of recombinant human GCK-GKRP interaction: ADP-Glo assay (AID 743206)
# Method in brief: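 GST-GCK and FLAG-GKRP (15 nM each in the dispensed mix, with 2 uM S6P) react with 0.4 mM ATP and 5 mM glucose (final) in Hepes pH 7.6 for 60 min at room temperature. ADP is measured by ADP-Glo luminescence.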
# [7] = target: T1, Hexokinase-4 (Homo sapiens) + Glucokinase regulatory protein (Homo sapiens); assay: qHTS assay for inhibitors of recombinant human GCK-GKRP interaction: HTRF assay (AID 743207)
# Method in brief: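 Titration screening format: recombinant GST-GCK and FLAG-GKRP at 5 nM, S6P at 2 uM, labelled anti-tag antibodies, 60 min at RT, dual-wavelength HTRF readout.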
# [8] = Natriuretic polypeptide receptor (hNpr1) antagonism - Pilot counterscreen GloSensor control cell line (AID 1347045; calls by dose curve; also: potency is read from the fitted curve at half-maximal effect)
# Method in brief: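 Luminescence was read before and 20 min after adding 50 uM SNP, which stimulates soluble guanylyl cyclase. The HEK293 cells expressing the GloSensor cGMP sensor had been preloaded with 2% reagent for 2 h and treated with compound.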
# [9] = target: Atrial natriuretic peptide receptor 1 (Homo sapiens) (UniProt P16066); assay: Natriuretic polypeptide receptor (hNpr1) antagonism - Pilot screen (AID 1347049; calls by dose curve;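 also: agonist-evoked cGMP luminescence read 20 min after hNppA addition; potency is read from the fitted curve at half-maximal effect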)
# Method in brief: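 Readout is cGMP-driven firefly luciferase luminescence in HEK293 cells carrying hNpr1 and a PDE5-domain GloSensor, read before and 20 min after 0.1 nM hNppA stimulation. Cells had 2% substrate reagent for 2 h and test compound for 30 min.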
# [10] = target: Atrial natriuretic peptide receptor 2 (Homo sapiens) (UniProt P20594); assay: Natriuretic polypeptide receptor (hNpr2) antagonism - Pilot subtype selectivity assay (AID 1347050; calls by dose curve; also: potency is read from the fitted curve at half-maximal effect)
# Method in brief: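 Pilot selectivity screen against hNpr2: HEK293 cGMP-sensor cells are treated with LOPAC1280 compounds, then with hNppC peptide at 1 nM final. The cGMP-driven luminescence change over 20 min at room temperature is the read-out.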
# [11] = target: T2, Tyrosine-protein phosphatase non-receptor type substrate 1 (Homo sapiens) + Leukocyte surface antigen CD47 (Homo sapiens) (UniProt P78324+Q08722); assay: CD47-SIRPalpha protein protein interaction - LANCE assay qHTS validation (AID 1347057; active = well fitted curve in the direction sought with a large enough effect in the signal ratio, with a control signal flat, not every such curve was filed as active; the % refers to the signal ratio; also: series mostly up to about 38 µM)
# Method in brief: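 First, His-tagged CD47 and Eu-labelled anti-His antibody met the compound for 30 min; next, site-specifically biotinylated SIRPalpha was added for 30 min; finally streptavidin-APC was added before reading the TR-FRET ratio.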
# [12] = target: T2, Tyrosine-protein phosphatase non-receptor type substrate 1 (Homo sapiens) + Leukocyte surface antigen CD47 (Homo sapiens); assay: CD47-SIRPalpha protein protein interaction - HTRF assay qHTS validation (AID 1347058; active = well fitted curve in the direction sought with a large enough effect in the signal ratio, not every such curve was filed as active; the % refers to the signal ratio;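 also: recombinant soluble extracellular CD47 with His tag and biotinylated SIRPalpha domains; series mostly up to about 38 µM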)
# Method in brief: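 TR-FRET read (Ch1/Ch2 ratio) of soluble extracellular CD47 and Avi-biotinylated SIRPalpha domains in PBS pH 7.4 with 0.05% IGEPAL; 7-point compound titration. Sequential 30 min room-temperature steps; non-biotinylated SIRPalpha as control inhibitor.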
# [13] = target: T2, Tyrosine-protein phosphatase non-receptor type substrate 1 (Homo sapiens) + Leukocyte surface antigen CD47 (Homo sapiens); assay: CD47-SIRPalpha protein protein interaction - Alpha assay qHTS validation (AID 1347059)
# Method in brief: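 Binding is measured by AlphaScreen proximity: Ni-NTA acceptor beads capture His-CD47, streptavidin donor beads capture biotin-SIRPalpha. Each of three additions (SIRPalpha with compound, CD47, beads) incubates 30 min at room temperature protected from light.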
# [14] = target: Parathyroid hormone/parathyroid hormone-related peptide receptor (Homo sapiens) (UniProt Q03431); assay: qHTS for PTHR1 Agonists: Optimization Screen against the NCGC LOPAC library (AID 1347079);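 also: GloSensor cAMP luminescence in HEK-293 GP2 cells expressing human PTHR1 with IBMX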
# Method in brief: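 Agonist readout: GloSensor cAMP luminescence, read after 15 min at room temperature. HEK-293-derived GP2 line carries PTHR1; compounds tested as a titration for 1 hr at 37C in presence of IBMX. M-PTH (1-15) served as control.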
# [15] = target: Lysine-specific demethylase 5B (Homo sapiens) (UniProt Q9UGL1); assay: Optimization screen for KDM5B Histone Demethylases FDH coupled qHTS against the LOPAC library (AID 1347166)
# Method in brief: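 KDM5BDeltaAP (200nM final) preincubated 10 min with compound, then 12.5uM H3K4Me3, 25uM a-ketoglutarate, ascorbate, Fe(II), NAD+ and FDH added; 50mM HEPES pH 7.5, 0.01% Tween-20. NADH fluorescence (340/450 nm) change over 30 min, room temperature.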
# [16] = qHTS for inhibitors of adenylyl cyclases using a fission yeast platform: a pilot screen against the NCATS LOPAC library (AID 1347410)
# Method in brief: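 Inhibition of GNAS-stimulated AC9 activity in S. pombe was inferred from derepression of a PKA-repressed fbp1-GFP reporter, measured as cytometric fluorescence after 18 h at 30C with compounds at up to 57 µM.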
# [17] = Validation qHTS assay for inhibitors of Activation Induced Cytidine Deaminase (AID): UDG Counterscreen signal (AID 1347427)
# Method in brief: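 Counterscreen read of UDG activity (2 U/mL, 4/3x) in the FRET deamination format with AID (1 uM, 4/3x), DJC20/DJC23 substrates (250 nM, 4x), 4 h at room temperature. NaOH stop, fluorescence at 560 ex/665 em.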
# [18] = target: Single-stranded DNA cytosine deaminase (Homo sapiens) (UniProt Q9GZX7); assay: Validation qHTS assay for inhibitors of Activation Induced Cytidine Deaminase (AID): AID signal (AID 1347429)
# Method in brief: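 Fluorescence at 540 nm excitation and 590 nm emission reports ssDNA cytosine deamination by AID, with UDG in the same well. Compound-treated reactions ran 4 hr at room temperature with DJC20/DJC23 substrate, followed by 30 min NaOH treatment.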
# [19] = Primary qHTS for inhibitors of La Crosse Virus (LACV) - induced cell death in SH-SY5Y cells (AID 1508616);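 also: top concentration of the series differs between compounds; higher means more rescue of cells from virus-induced death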
# Method in brief: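 Protection against LACV-induced cell death is scored in SH-SY5Y cells exposed to compounds and virus (0.01 MOI) for 6 days. Data normalized to virus-infected DMSO wells and virus-free DMSO wells.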
# [20] = Cell Viability qHTS for small molecule stabilizers of the endoplasmic reticulum resident proteome (AID 1508629); conditions: cell viability counter-screen, 100 nM thapsigargin for final 4 h;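 also: human SH-SY5Y neuroblastoma cells carrying the GLuc-SERCaMP reporter; compound exposure about 46 h in total before the viability read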
# [21] = target: Papain (Carica papaya) (UniProt P00784); assay: Primary qHTS assay for inhibitors of the protease papain (AID 1645873);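 also: papain turnover of Z-FR-AMC read as the AMC fluorescence gain over 10 min; series mostly up to about 50 µM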
# [22] = target: Metallo-beta-lactamase type 2 (Klebsiella pneumoniae) (UniProt C7C422); assay: qHTS to identify inhibitors of the New Delhi Metallo-beta-lactamase (NDM): assay validation screen against the NCATS LOPAC Collection (AID 1794843);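 also: nitrocefin turnover by NDM-1 measured as 485 nm absorbance at plateau; series mostly up to about 38 µM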
# Method in brief: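 NDM-1 at 2 nM final in 50 mM HEPES pH 7.0 with 1 uM ZnSO4 and 0.01% Tween20 was preincubated with library compounds in DMSO. Nitrocefin (50 uM stock) was then added, and absorbance at 485 nm was read at the kinetic plateau.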
# [23] = target: Glutathione peroxidase 1 (Homo sapiens) (UniProt P07203); assay: Primary qHTS Assay for Inhibitors of Recombinant Selenoprotein Glutathione Peroxidase 1 (GPX1) (AID 1845191); also: nearly all actives have a fitted effect of over 65% in size
# Method in brief: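 10 nM GPX1 + cpd, 30 min RT; start w/ 1 mM GSH, 0.5 mM cumene hydroperoxide, 0.5 mM NADPH, 100 nM GR, 0.01% BSA; buffer 50 mM Tris-HCl pH 7.5, 2 mM EDTA, 150 mM NaCl; Fl 340/450, 0 & 15 min.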
# [24] = target: Phospholipid hydroperoxide glutathione peroxidase GPX4 (Homo sapiens) (UniProt P36969); assay: Primary qHTS Assay for Inhibitors of Recombinant Selenoprotein Glutathione Peroxidase 4 (GPX4) (AID 1845192); conditions: outcome: dose series up to 50 µM unless noted; also: nearly all actives have a fitted effect of over 65% in size
# Method in brief: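 NADPH consumption, followed by fluorescence at 340/450 nm between 0 and 15 min, reports GPX4 activity via coupled glutathione reductase (100 nM). Enzyme 200 nM was pre-exposed to compound 30 min; 0.5 mM cumene hydroperoxide and 1 mM GSH served as substrates.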
# T2 sequence (P78324 whole entry, looked up): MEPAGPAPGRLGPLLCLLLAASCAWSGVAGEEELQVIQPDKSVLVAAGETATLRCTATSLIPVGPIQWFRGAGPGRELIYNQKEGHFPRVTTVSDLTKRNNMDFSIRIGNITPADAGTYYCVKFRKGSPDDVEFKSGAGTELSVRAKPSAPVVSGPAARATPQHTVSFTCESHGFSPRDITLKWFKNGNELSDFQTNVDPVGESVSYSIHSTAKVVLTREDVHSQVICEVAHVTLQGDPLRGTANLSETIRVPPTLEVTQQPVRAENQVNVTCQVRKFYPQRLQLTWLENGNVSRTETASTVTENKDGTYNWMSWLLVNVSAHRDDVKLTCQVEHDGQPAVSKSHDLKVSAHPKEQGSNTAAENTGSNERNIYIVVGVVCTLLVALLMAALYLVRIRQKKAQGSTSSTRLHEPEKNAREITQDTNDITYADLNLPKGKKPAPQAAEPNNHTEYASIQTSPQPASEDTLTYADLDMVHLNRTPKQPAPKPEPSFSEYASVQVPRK
# T2 sequence (Q08722 whole entry, looked up): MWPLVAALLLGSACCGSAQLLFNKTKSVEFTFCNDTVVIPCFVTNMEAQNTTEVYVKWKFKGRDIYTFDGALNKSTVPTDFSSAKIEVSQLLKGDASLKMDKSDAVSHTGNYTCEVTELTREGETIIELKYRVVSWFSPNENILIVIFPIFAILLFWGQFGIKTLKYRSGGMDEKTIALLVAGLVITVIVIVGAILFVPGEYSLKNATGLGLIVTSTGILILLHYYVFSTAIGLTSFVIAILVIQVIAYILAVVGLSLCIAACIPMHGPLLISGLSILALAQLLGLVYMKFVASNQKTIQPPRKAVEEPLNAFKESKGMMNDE
# T1 sequence (P35557 whole entry, looked up): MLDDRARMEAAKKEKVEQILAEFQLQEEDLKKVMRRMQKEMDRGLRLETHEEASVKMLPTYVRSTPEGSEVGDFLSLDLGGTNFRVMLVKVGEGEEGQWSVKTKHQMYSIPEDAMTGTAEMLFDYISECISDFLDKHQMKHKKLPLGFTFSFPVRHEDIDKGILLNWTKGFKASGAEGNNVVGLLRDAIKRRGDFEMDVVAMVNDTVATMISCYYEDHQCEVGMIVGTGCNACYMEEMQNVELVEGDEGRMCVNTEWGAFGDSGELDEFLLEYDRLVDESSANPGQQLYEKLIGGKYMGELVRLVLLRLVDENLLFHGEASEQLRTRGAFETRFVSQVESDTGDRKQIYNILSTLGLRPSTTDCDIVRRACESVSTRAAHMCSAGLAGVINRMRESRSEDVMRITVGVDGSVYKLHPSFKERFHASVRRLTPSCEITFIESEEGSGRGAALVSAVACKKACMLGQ
# T1 sequence (Q14397 whole entry, looked up): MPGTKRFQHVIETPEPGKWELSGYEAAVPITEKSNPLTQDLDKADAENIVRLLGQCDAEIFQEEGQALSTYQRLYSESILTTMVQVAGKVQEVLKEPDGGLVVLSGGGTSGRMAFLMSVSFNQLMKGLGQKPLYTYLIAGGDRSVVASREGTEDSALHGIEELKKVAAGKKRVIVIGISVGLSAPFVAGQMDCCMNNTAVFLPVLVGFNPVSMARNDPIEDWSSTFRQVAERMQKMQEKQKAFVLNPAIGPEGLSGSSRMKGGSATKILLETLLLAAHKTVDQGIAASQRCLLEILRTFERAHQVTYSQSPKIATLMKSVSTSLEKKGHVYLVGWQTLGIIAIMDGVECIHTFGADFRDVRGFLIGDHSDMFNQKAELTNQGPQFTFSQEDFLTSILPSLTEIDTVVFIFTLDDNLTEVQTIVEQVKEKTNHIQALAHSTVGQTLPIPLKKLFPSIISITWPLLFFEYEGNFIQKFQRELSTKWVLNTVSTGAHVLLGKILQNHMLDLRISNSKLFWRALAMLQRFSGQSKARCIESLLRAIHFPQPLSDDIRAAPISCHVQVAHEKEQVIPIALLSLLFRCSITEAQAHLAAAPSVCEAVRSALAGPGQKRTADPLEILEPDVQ
# Chain of Phospholipid hydroperoxide glutathione peroxidase GPX4 (Homo sapiens) (P36969 whole entry, looked up): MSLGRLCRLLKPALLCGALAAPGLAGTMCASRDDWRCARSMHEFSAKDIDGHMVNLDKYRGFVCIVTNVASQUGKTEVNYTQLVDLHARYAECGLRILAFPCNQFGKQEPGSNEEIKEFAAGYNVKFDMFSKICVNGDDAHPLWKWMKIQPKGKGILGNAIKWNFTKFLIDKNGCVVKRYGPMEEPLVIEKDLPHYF
# Chain of Glutathione peroxidase 1 (Homo sapiens) (P07203 whole entry, looked up): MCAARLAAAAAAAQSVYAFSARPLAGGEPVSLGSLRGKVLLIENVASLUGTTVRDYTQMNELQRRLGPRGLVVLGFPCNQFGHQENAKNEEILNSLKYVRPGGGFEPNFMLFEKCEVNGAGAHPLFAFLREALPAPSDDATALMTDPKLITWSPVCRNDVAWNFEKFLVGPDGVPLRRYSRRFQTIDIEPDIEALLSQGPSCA
# Chain of Lysine-specific demethylase 5B (Homo sapiens) (Q9UGL1 whole entry, looked up): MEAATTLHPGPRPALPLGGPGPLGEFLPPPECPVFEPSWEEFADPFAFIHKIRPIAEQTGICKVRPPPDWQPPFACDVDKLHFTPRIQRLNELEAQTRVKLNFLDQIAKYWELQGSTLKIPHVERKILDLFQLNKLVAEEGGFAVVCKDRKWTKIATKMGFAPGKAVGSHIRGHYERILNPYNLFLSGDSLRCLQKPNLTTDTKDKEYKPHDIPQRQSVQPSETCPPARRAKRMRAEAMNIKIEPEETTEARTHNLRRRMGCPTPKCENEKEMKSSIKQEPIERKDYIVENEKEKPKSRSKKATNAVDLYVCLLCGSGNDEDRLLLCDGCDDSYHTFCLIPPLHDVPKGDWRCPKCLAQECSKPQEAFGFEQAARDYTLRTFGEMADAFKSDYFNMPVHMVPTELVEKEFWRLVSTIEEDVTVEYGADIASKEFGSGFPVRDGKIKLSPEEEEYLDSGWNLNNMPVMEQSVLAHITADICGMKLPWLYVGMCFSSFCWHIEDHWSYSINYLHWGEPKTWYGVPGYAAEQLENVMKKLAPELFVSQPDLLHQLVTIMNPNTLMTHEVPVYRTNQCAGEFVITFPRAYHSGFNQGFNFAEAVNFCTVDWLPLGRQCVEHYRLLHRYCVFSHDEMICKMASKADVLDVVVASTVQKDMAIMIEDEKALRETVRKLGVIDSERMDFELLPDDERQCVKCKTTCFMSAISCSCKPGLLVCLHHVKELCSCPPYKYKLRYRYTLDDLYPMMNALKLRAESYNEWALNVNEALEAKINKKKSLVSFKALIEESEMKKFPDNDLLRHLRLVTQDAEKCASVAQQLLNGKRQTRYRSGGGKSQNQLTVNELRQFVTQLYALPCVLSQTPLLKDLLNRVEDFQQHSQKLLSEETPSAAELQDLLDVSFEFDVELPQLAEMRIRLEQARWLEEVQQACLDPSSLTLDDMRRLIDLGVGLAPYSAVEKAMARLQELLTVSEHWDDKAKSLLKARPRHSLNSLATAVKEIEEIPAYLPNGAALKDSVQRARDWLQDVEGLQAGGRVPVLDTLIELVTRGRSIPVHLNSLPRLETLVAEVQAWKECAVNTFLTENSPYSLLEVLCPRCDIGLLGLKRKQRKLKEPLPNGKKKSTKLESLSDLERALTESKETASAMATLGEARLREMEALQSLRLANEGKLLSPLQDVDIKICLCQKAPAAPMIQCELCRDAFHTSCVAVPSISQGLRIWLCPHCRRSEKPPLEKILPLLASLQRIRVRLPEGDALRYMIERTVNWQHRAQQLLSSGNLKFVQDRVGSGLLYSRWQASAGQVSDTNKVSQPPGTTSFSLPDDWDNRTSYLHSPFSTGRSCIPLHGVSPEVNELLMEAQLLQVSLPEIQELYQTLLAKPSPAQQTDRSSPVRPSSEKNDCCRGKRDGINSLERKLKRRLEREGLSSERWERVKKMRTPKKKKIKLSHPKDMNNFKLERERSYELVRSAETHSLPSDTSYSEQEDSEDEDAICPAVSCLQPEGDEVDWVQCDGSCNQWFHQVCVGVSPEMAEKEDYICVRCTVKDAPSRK
# Chain of Parathyroid hormone/parathyroid hormone-related peptide receptor (Homo sapiens) (Q03431 whole entry, looked up): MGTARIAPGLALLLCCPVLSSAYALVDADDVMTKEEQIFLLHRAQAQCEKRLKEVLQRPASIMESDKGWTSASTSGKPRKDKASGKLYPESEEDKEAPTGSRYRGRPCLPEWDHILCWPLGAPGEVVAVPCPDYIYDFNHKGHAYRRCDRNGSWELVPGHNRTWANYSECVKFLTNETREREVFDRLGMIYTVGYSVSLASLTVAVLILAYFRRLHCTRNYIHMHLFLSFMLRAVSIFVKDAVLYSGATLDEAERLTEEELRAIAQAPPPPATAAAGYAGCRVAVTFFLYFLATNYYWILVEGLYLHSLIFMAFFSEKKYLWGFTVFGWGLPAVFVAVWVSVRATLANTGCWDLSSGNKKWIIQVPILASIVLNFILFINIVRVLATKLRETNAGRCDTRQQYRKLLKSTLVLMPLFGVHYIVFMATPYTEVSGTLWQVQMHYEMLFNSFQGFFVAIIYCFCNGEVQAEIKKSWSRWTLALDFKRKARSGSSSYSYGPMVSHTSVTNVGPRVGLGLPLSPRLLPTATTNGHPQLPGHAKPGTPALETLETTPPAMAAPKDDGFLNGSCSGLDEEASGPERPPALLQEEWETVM
# Chain of Papain (Carica papaya) (P00784 whole entry, looked up): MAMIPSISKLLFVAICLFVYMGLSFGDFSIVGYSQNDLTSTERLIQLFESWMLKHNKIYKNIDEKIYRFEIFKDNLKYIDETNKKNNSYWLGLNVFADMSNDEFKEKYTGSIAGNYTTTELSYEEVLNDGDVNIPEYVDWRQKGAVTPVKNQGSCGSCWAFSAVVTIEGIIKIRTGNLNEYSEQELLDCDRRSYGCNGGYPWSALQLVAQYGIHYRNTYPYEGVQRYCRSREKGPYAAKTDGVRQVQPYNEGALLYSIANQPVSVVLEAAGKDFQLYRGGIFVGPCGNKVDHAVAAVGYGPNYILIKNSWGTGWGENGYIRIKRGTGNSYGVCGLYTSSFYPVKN
# Chain of Single-stranded DNA cytosine deaminase (Homo sapiens) (Q9GZX7 whole entry, looked up): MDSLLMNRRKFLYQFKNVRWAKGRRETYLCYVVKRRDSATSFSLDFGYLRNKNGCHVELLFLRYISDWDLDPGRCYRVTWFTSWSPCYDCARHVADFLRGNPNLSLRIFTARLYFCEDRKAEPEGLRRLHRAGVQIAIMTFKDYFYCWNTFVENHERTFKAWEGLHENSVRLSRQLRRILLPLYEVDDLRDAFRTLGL
compound,measurement,setting,value
O=C1c2ccccc2C(=O)c2c(NCCc3ccc(O)cc3)ccc(NCCc3ccc(O)cc3)c21,outcome,[1],inactive
same,Potency,[2],9.53 µM (active)
same,outcome,[3],inactive
same,Potency,[4],inactive
same,outcome,[5],inactive
same,outcome,[6],inactive
same,outcome,[7],inactive
same,Potency,[8],11.7 µM (active)
same,Potency,[9],12 µM (active)
same,Potency,[10],13.1 µM (active)
same,outcome,[11],inactive
same,outcome,[12],inactive
same,Potency,[13],1.85 µM (active)
same,outcome,[14],inactive
same,outcome,[15],inactive
same,outcome,[16],inactive
same,outcome,[17],inactive
same,Potency,[18],inactive
same,outcome,[19],inactive
same,max response,[20],-20.2%
same,Potency,[21],inactive
same,Potency,[22],inactive
same,Potency,[23],inactive
same,Potency,[24],inactive
